{"source": "PubChem BioAssay AID588335", "about": "(The Scripps Research Institute Molecular Screening Center, 2011)", "note": "Out of some 360,000 compounds screened, about 4,500 (1.2%) were called active. Rule as the data show it: active = inhibition above about 30%; inactive = the rest. This excerpt belongs to a sample that is enriched for actives.", "data": [{"assay": "inhibition of GDH and TPI enzymes – biochemical, absorbance, full deck, artefact control for M. tuberculosis FBA inhibitor project, primary screen (AID 588335);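 also: 0% = DMSO wells and 100% = wells lacking the enzyme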", "details": "GDH-TPI coupled enzyme counterscreen, NADH absorbance; at 4.8 µM; hits give high values", "values": [{"compound": "CCOc1cc(/C=C2\\SC(N3CCCC(C)C3)=NC2=O)ccc1O", "note": "(stereo not drawn)", "inhibition": "14.5% (inactive)"}, {"compound": "Cc1csc(CN(C)C(=O)CC2C(=O)NCCN2CC(C)(C)C)n1", "note": "(stereo not drawn)", "inhibition": "-0.64% (inactive)"}, {"compound": "CCC(=O)Oc1cccc(C(=O)Nc2ccc(-c3nnc(-c4ccco4)o3)cc2)c1", "inhibition": "35.6% (active)"}, {"compound": "CC1(C)Cc2ccccc2-c2nnc(-c3cccc(O)c3)n21", "inhibition": "3.02% (inactive)"}, {"compound": "CCC(C)(C)c1ccc(OCC(=O)N(C)C)c(C(C)(C)CC)c1", "inhibition": "1.89% (inactive)"}, {"compound": "COc1ccc(Cl)cc1C(=O)NNC(=S)NC(=O)/C=C/c1ccco1", "inhibition": "5.35% (inactive)"}, {"compound": "Cc1csc(Nc2ccc(Cl)cc2)[n+]1-c1ccc(Cl)cc1", "inhibition": "2.24% (inactive)"}, {"compound": "CC1CCC2(CC1)NC(=O)N(Cc1nnc(-c3cccs3)o1)C2=O", "note": "(stereo not drawn)", "inhibition": "-10.1% (inactive)"}, {"compound": "CC1=NNC(=O)C1CCC(=O)N/N=C\\c1cccc(Cl)c1", "note": "(stereo not drawn)", "inhibition": "-3.82% (inactive)"}, {"compound": "O=c1c2ccccc2nc2n1C(CSCc1cccc(C(F)(F)F)c1)CS2", "note": "(stereo not drawn)", "inhibition": "32.9% (active)"}, {"compound": "O=C1c2cccc3cccc(c23)C(=O)N1c1cccc(O)c1", "inhibition": "24.8% (inactive)"}, {"compound": "CCN(CC(=O)NC(C)C)C(=O)c1cc(S(=O)(=O)N2CCCCC2)ccc1N1CCCCC1", "inhibition": "2.16% (inactive)"}, {"compound": "CC1(C)CC(=O)C2=C(C1)NCN(CCCN1CCOCC1)C2", "inhibition": "6.39% (inactive)"}, {"compound": "COc1ccc(/C=C/C(=O)c2cc(Br)ccc(=O)c2O)cc1", "inhibition": "55.6% (active)"}, {"compound": "CCOC(=O)c1nc(Nc2ccc(C(=O)OC)cc2)c2ccccc2n1", "inhibition": "33.2% (active)"}, {"compound": "CCNC(=S)N(CCN(CC)CC)Cc1cc2cc3c(cc2[nH]c1=O)OCCO3", "inhibition": "27.9% (inactive)"}, {"compound": "Cc1cc2c(cc1C)NC(c1ccccn1)C1=C(CC(C)(C)CC1=O)N2", "note": "(stereo not drawn)", "inhibition": "29.6% (inactive)"}, {"compound": "Cc1nnc(Sc2nc3c(c(=O)[nH]c(=O)n3C)n2Cc2ccccc2)s1", "inhibition": "3.35% (inactive)"}, {"compound": "CCN(CC(=O)NC(=O)NCc1ccccc1)Cc1nc2ccccc2c(=O)[nH]1", "inhibition": "-1.22% (inactive)"}, {"compound": "O=C(/C=C/c1ccco1)NC(=S)Nc1ccccc1Br", "inhibition": "35.7% (active)"}, {"compound": "CCN(/N=C/c1ccccc1)c1cc(=O)n(C)c(=O)[nH]1", "inhibition": "36.7% (active)"}, {"compound": "Cc1cc(=O)[nH]c(Nc2cccc(Br)c2)n1", "inhibition": "-6.37% (inactive)"}, {"compound": "Cc1ccc(/C=N/NC(=O)C(NC(=O)c2ccccc2)c2n[nH]c(=O)c3ccccc23)cc1", "note": "(stereo not drawn)", "inhibition": "1.58% (inactive)"}, {"compound": "CCOC(=O)c1c(C)[nH]c(C)c1C(=O)CSc1nc(N)cc(N)n1", "inhibition": "5.66% (inactive)"}, {"compound": "O=C(CN1CCN(S(=O)(=O)c2cc(Cl)ccc2Cl)CC1)c1ccc(O)c(O)c1", "inhibition": "18.1% (inactive)"}, {"compound": "COc1ccc(CN(C)C(C)C(=O)NC2CCCc3ccccc32)cc1", "note": "(stereo not drawn)", "inhibition": "-4.42% (inactive)"}, {"compound": "CCCNS(=O)(=O)c1ccc(CCC(=O)NCc2cccnc2)cc1", "inhibition": "1.83% (inactive)"}, {"compound": "Cc1ccccc1N1CC(c2nc3ccccc3[nH]2)CC1=O", "note": "(stereo not drawn)", "inhibition": "2.42% (inactive)"}, {"compound": "O=C1NC(c2ccccc2)=NC1(Nc1ccccn1)C(F)(F)F", "note": "(stereo not drawn)", "inhibition": "-8.86% (inactive)"}, {"compound": "Cc1ccccc1-n1c(C)cc(/C=C2\\NC(=O)NC2=O)c1C", "inhibition": "32.7% (active)"}, {"compound": "Cc1cc(=O)[nH]c(N/N=C/c2c(C)nn(-c3ccccc3Cl)c2Cl)n1", "inhibition": "3.41% (inactive)"}, {"compound": "Oc1ccc(C2Nc3cccc4cccc(c34)N2)cc1", "inhibition": "32.9% (active)"}, {"compound": "O=C(N/N=C/c1ccc(O)cc1)/C(=C/c1ccc([N+](=O)[O-])cc1)NC(=O)c1ccccc1", "inhibition": "39% (active)"}, {"compound": "CN(C)/C=C1/C(=O)Nc2ccccc21", "inhibition": "36.4% (active)"}, {"compound": "CCOC(=O)C(Sc1ncc(C#N)c(N)n1)C(C)C", "note": "(stereo not drawn)", "inhibition": "5.66% (inactive)"}, {"compound": "CCN(CC)CCNc1nc(-c2ccc(OC(F)F)cc2)c(C)s1", "inhibition": "2.11% (inactive)"}, {"compound": "O=C1C(=O)N(CCN2CCOCC2)C(c2cccc(Cl)c2)/C1=C(/O)c1ccc2c(c1)OCO2", "note": "(stereo not drawn)", "inhibition": "17.7% (inactive)"}, {"compound": "COc1ccc(/C=C(/NC(=O)c2ccccc2)C(=O)Nc2cccc(C(=O)O)c2)cc1", "inhibition": "29.7% (inactive)"}, {"compound": "O=C(Nc1ccc(Br)c2cccnc12)c1ccc(Cn2cc([N+](=O)[O-])cn2)o1", "inhibition": "4.69% (inactive)"}, {"compound": "C/C(=N\\NC(=S)NC1CCCCC1)c1ccc(C)o1", "inhibition": "12.9% (inactive)"}, {"compound": "CCCN(C(=O)CSc1nnc(N)s1)c1c(N)n(Cc2ccccc2)c(=O)[nH]c1=O", "inhibition": "2.63% (inactive)"}, {"compound": "CC(C)[C@H](NC(=O)c1ccccc1F)C(=O)Nc1cccc(S(=O)(=O)N2CCOCC2)c1", "inhibition": "-3.11% (inactive)"}, {"compound": "O=c1cccc(-c2ccc(Br)cc2)o1", "inhibition": "17.6% (inactive)"}, {"compound": "O=C(Nc1nnc(S(=O)(=O)N2CCCCCC2)s1)c1cccc(Br)c1", "inhibition": "16.8% (inactive)"}, {"compound": "Cc1cc(=O)oc2c3c(cc(OCC(=O)NCC(O)c4ccccc4)c12)OC(C)(C)CC3", "note": "(stereo not drawn)", "inhibition": "15.3% (inactive)"}, {"compound": "Cc1cc(OCCCC(=O)NCCN2C(=O)S/C(=C\\c3cccnc3)C2=O)ccc1Cl", "inhibition": "11.2% (inactive)"}, {"compound": "C/C(=N\\NC(=O)C(N)=O)c1ccc2c(c1)OCCO2", "inhibition": "0.63% (inactive)"}, {"compound": "Cc1ccc(C(=O)N/N=C\\c2cc(Br)c(Br)o2)cn1", "inhibition": "9.96% (inactive)"}, {"compound": "O=C(NCc1ccco1)/C(=C/c1ccco1)NC(=O)c1ccccc1", "inhibition": "-7.41% (inactive)"}, {"compound": "CC(C)CN(C(=O)COC(=O)c1ccc2ccccc2c1)c1c(N)n(Cc2ccccc2)c(=O)[nH]c1=O", "inhibition": "2.15% (inactive)"}, {"compound": "CC1(C(=O)NS(=O)(=O)c2cccc(F)c2)CCN1C(=O)Cc1ccc(Cl)cc1Cl", "note": "(stereo not drawn)", "inhibition": "1.79% (inactive)"}, {"compound": "COC(=O)C(C)N=Cc1ccccc1", "note": "(stereo not drawn)", "inhibition": "-1.89% (inactive)"}, {"compound": "OC(c1nnc(-c2ccccc2)o1)c1cccs1", "note": "(stereo not drawn)", "inhibition": "-12.3% (inactive)"}, {"compound": "Cc1ccc(NC(=O)C2CCN(S(=O)(=O)c3ccc4c(c3)NC(=O)CO4)CC2)cc1C", "inhibition": "-3.15% (inactive)"}, {"compound": "Cc1ccc(NC(=O)CS(=O)CC(=O)N(c2ccccc2)C(C)C(=O)NC2CCCC2)cc1", "note": "(stereo not drawn)", "inhibition": "7.17% (inactive)"}, {"compound": "CC1CCN(C(=O)Cn2cc(C(=O)c3ccco3)c3ccccc32)CC1", "inhibition": "21.1% (inactive)"}, {"compound": "c1ccc(-c2nnc3n2NC(c2ccc4c(c2)OCO4)S3)cc1", "note": "(stereo not drawn)", "inhibition": "17.1% (inactive)"}, {"compound": "CCC1S/C(=N/N=C/c2ccco2)NC1=O", "note": "(stereo not drawn)", "inhibition": "48.7% (active)"}, {"compound": "Cc1ccc(C)c(S(=O)(=O)N(C)c2ccc(OC(=O)C3CCN(C(=O)c4ccc(F)cc4)CC3)cc2)c1", "inhibition": "-2.88% (inactive)"}, {"compound": "COC(=O)C(C(=O)Nc1cccc(Cl)c1C)C1CCCC1", "note": "(stereo not drawn)", "inhibition": "2.59% (inactive)"}, {"compound": "Cc1ccc(Cl)cc1NC(=S)N(CCN(C)C)Cc1cccs1", "inhibition": "-1.86% (inactive)"}, {"compound": "Cc1nnc(NC(=O)CCC(=O)N2CCC(C)CC2)s1", "inhibition": "-8.68% (inactive)"}, {"compound": "CN(Cc1ccccc1)C(=O)C(=O)c1cn(CC(=O)N2CCCC2)c2ccccc12", "inhibition": "13.8% (inactive)"}, {"compound": "COc1ccc(/C=C(/NC(=O)c2ccco2)C(=O)Nc2ccc(C(C)=O)cc2)cc1", "inhibition": "33.5% (active)"}, {"compound": "Cc1ccc(C(=O)/C=C/Nc2ccc(S(=O)(=O)Nc3onc(C)c3C)cc2)cc1", "inhibition": "21.6% (inactive)"}, {"compound": "CN(CC(O)COc1ccc(S(=O)(=O)N2CCOCC2)cc1Cl)C1CCCCC1", "note": "(stereo not drawn)", "inhibition": "-2.47% (inactive)"}, {"compound": "Cc1csc(=O)n1CC(=O)Nc1ccc(S(C)(=O)=O)cc1", "inhibition": "-3.52% (inactive)"}, {"compound": "Clc1cccc(-c2nc3nc4ccccc4nc3n2Cc2ccco2)c1", "inhibition": "33.2% (active)"}, {"compound": "CSCC[C@H](NC(=O)OC(C)(C)C)C(=O)N/N=C/c1cc2ccc(C)cc2nc1Cl", "inhibition": "14.8% (inactive)"}, {"compound": "CN(CC(=O)Nc1ccccc1F)CC(=O)Nc1ccccc1Br", "inhibition": "-8.02% (inactive)"}, {"compound": "CCOc1ccc(C(=O)NCC(=O)N2CCCCCCC2)cc1OCC", "inhibition": "-2.14% (inactive)"}, {"compound": "CC(C)=N/N=C1/NC(=O)C(Cc2ccccc2)S1", "note": "(stereo not drawn)", "inhibition": "1.52% (inactive)"}, {"compound": "O=C(Nc1ccc(OC(F)(F)F)cc1)c1ccc2c(c1)no[n+]2[O-]", "inhibition": "4.41% (inactive)"}, {"compound": "COc1ccc2c(c1)CCc1cn3ncc(C#N)c3nc1-2", "inhibition": "2.17% (inactive)"}, {"compound": "Cc1cc(=O)oc(C)c1C(=O)NCCN(C)Cc1ccccc1", "inhibition": "45.1% (active)"}, {"compound": "Cn1c(=O)c2c(nc(N3CCCCCC3)n2CC(O)COc2ccc(Cl)cc2)n(C)c1=O", "note": "(stereo not drawn)", "inhibition": "3.88% (inactive)"}, {"compound": "O=C(Cc1ccccn1)c1ccc(O)cc1O", "inhibition": "33.6% (active)"}, {"compound": "COc1ccc(CN(C)C(=O)c2cc(-c3ccc(C)cc3C)nc3ccccc23)c(OC)c1OC", "inhibition": "0% (inactive)"}, {"compound": "O=C1N(Cc2ccc3c(c2)OCO3)c2ccccc2C1(O)c1c[nH]c2ccccc12", "note": "(stereo not drawn)", "inhibition": "7.18% (inactive)"}, {"compound": "COCCCN(C(=S)Nc1c(C)cc(C)cc1C)C(C)c1ccncc1", "note": "(stereo not drawn)", "inhibition": "-1.1% (inactive)"}, {"compound": "CCOc1ccc(-n2c(SCC(=O)OC)nc3sc4c(c3c2=O)CCN(C)C4)cc1", "inhibition": "22.9% (inactive)"}, {"compound": "CC(C)(C)NC(=O)CSc1nnc(NC(=O)CCc2ccccc2)s1", "inhibition": "4.27% (inactive)"}, {"compound": "Cc1ccc(C)c(NC(=O)NNC(=O)c2ccc3ccccc3c2O)c1", "inhibition": "12.5% (inactive)"}, {"compound": "CCOC(=O)C=Cc1ccc(C(=O)OCC)[nH]1", "inhibition": "46.3% (active)"}, {"compound": "COC(=O)C1=NN(c2ccccc2)C2C(=O)N(c3ccccc3OC)C(=O)C12", "note": "(stereo not drawn)", "inhibition": "21% (inactive)"}, {"compound": "CN1C(=O)c2ccc(NC(=O)c3c(F)c(F)c(F)c(F)c3F)cc2C1=O", "inhibition": "10.2% (inactive)"}, {"compound": "O=C(CCS(=O)(=O)c1cccc2nsnc12)N1CCN(c2ccccc2F)CC1", "inhibition": "19.6% (inactive)"}, {"compound": "COc1ccc2c(c1)C(=O)CC(c1ccccc1)O2", "note": "(stereo not drawn)", "inhibition": "0.86% (inactive)"}]}]}
